{"source": "PubChem BioAssay AID463173", "about": "(ICCB-Longwood Screening Facility, Harvard Medical School, 2010)", "note": "The whole screen tested about 52,000 compounds, of which about 4,300 (8.3%) were called active. Rule as the data show it: active = survival mostly below about 52% (no sharp cut-off); inactive = mostly above about 56%. The list comes from a sample in which actives are over-represented; it also holds similar structures and randomly drawn compounds.", "data": [{"system": "DeltatarO mutant", "assay": "S. aureus survival, RN4220 and DeltatarO strains – OD600, teichoic acid synthesis inhibitors, primary screen (AID 463173)", "conditions": "S. aureus RN4220 wild type/DeltatarO growth, OD600, 18 h, hits give low values, screened at 18.75 µg/mL (by protocol)", "values": [{"smiles": "Cc1ccc(NC(=O)c2nc(S(C)(=O)=O)ncc2N(Cc2ccco2)Cc2cccs2)cc1C", "survival": "40% (active)"}, {"smiles": "CCCN(C(=O)c1cc2c(s1)-c1ccccc1OC2)c1ccccc1F", "survival": "-4% (active)"}, {"smiles": "COc1ccc2oc(=O)cc(CN3CCN(C(=O)c4ccccc4)CC3)c2c1", "survival": "41% (active)"}, {"smiles": "COc1ccc(C(=O)Nc2ccc(-c3nnc4n3CCCCC4)cc2)cc1OC", "survival": "57% (inactive)"}, {"smiles": "Cc1ccc(Cl)cc1-n1ncc2c(N3CCC(C)CC3)ncnc21", "survival": "128% (inactive)"}, {"smiles": "O=C(CCn1cnnn1)Nc1ccc(F)cc1", "survival": "72% (inactive)"}, {"smiles": "CSc1ccccc1NC(=O)CSc1ncccn1", "survival": "108% (inactive)"}, {"smiles": "CC(NC(=O)c1ccc2c(c1)CCN2S(C)(=O)=O)c1ccccc1", "note": "(centres undefined)", "survival": "91% (inactive)"}, {"smiles": "COc1ccc(CNC(=O)c2c(O)nc3cc(C)ccn3c2=O)cc1", "survival": "78% (inactive)"}, {"smiles": "COc1cccc(C2C(C(N)=O)=C(C)Nc3ncnn32)c1", "note": "(centres undefined)", "survival": "71% (inactive)"}, {"smiles": "Cc1ccc(-c2cc3nccc(-c4cc([N+](=O)[O-])ccc4O)n3n2)cc1", "survival": "29% (active)"}, {"smiles": "c1ccc2c(c1)n1cnnc1c1nncn21", "survival": "85% (inactive)"}, {"smiles": "Cc1ccc(C(=O)CC2(O)C(=O)N(Cc3ccccc3)c3ccccc32)c(C)c1", "note": "(centres undefined)", "survival": "41% (active)"}, {"smiles": "Cc1ccc(CSc2nc3ccsc3c(=O)n2CCC(C)C)cc1", "survival": "-5% (active)"}, {"smiles": "Cc1ccc(N2CCN(S(=O)(=O)c3ccc4[nH]c5c(c4c3)CCCCC5)CC2)c(C)c1", "survival": "102% (inactive)"}, {"smiles": "Cc1ccc(C(C)C)c(OCC(=O)NCC2(N(C)C)CCCCC2)c1", "survival": "95% (inactive)"}, {"smiles": "CCN(c1ccccc1)c1nnc(NC(=O)Nc2cccc(C(F)(F)F)c2)s1", "survival": "88% (inactive)"}, {"smiles": "CCOC(=O)c1c(NC(=O)c2nc(SCC)ncc2Cl)sc(C(C)=O)c1C", "survival": "75% (inactive)"}, {"smiles": "Cc1ccc(Cn2c(C)c(CNCc3ccc(OC(C)C)cc3)c(C(=O)O)c2C)cc1", "survival": "121% (inactive)"}, {"smiles": "COc1cccc(NC(=O)C2CCN(c3ccc(Sc4ccc(C)cc4)nn3)CC2)c1", "survival": "49% (inactive)"}, {"smiles": "COC(=O)c1cc2sccc2n1Cc1nc(-c2cccc(Br)c2)oc1C", "survival": "70% (inactive)"}, {"smiles": "CNC(=O)C1CCN(C(=O)N2CC(C)Oc3ccc(Cl)cc32)CC1", "note": "(centres undefined)", "survival": "59% (inactive)"}, {"smiles": "Cc1ccc(-c2nc3ccccc3[nH]2)cc1NC(=O)COc1ccccc1[N+](=O)[O-]", "survival": "60% (inactive)"}, {"smiles": "O=C1CC(c2nc(-c3ccc(Cl)cc3)no2)CN1c1ccc2c(c1)OCCO2", "note": "(centres undefined)", "survival": "115% (inactive)"}, {"smiles": "Cc1nc2c(C(=O)N(C)Cc3ccccc3)c[nH]n2c(=O)c1Cc1ccc(Cl)cc1", "survival": "88% (inactive)"}, {"smiles": "COc1ccccc1CNC(=O)C1CCN(S(=O)(=O)c2cn(C)cn2)CC1", "survival": "0% (active)"}, {"smiles": "Cc1cc(C)cc(NC(=O)c2cc(CN3CCCC3)on2)c1", "survival": "88% (inactive)"}, {"smiles": "CCOc1ccc(C2c3c(-c4ccccc4O)n[nH]c3C(=O)N2Cc2ccncc2)cc1", "note": "(centres undefined)", "survival": "68% (inactive)"}, {"smiles": "COc1ccc(-c2nc3ccccc3o2)cc1NC(=O)c1ccc(-c2ccc(Br)cc2)o1", "survival": "43% (active)"}, {"smiles": "O=C(CNS(=O)(=O)c1cccs1)N1CCN(c2cccc(C(F)(F)F)c2)CC1", "survival": "83% (inactive)"}, {"smiles": "CCOC(=O)c1cn(CC(=O)Nc2ccc(OC)cc2OC)nn1", "survival": "83% (inactive)"}, {"smiles": "CCN(CC)CCCNC(=O)Cc1ccc(NC(=O)N2CCCCc3ccccc32)cc1", "survival": "79% (inactive)"}, {"smiles": "Cc1ccc(NC(=O)Cn2cc3c(n2)CCCCC3)cc1", "survival": "77% (inactive)"}, {"smiles": "Cc1ccc(CN(C(=O)COc2ccc(Br)cc2)c2ccccn2)o1", "survival": "62% (inactive)"}, {"smiles": "Cc1ccc(NC(=O)Cn2cc(C(=O)C3CCCCC3)c3ccccc32)c(C)c1", "survival": "78% (inactive)"}, {"smiles": "CC(=O)c1ccc(S(=O)(=O)N2CCn3cccc3C2c2ccccc2F)cc1", "note": "(centres undefined)", "survival": "82% (inactive)"}, {"smiles": "CCC(C(=O)N1CCN(c2ccc(OC)cc2)CC1)n1nc(C)n2c(cc3occc32)c1=O", "note": "(centres undefined)", "survival": "117% (inactive)"}, {"smiles": "CC1CCN(S(=O)(=O)c2ccccc2)CC1", "survival": "104% (inactive)"}, {"smiles": "Cc1ccc2oc(-c3cccc(NC(=O)Cc4ccc(Cl)cc4)c3)nc2c1", "survival": "72% (inactive)"}, {"smiles": "COc1ccc(NC(=O)CSc2nc3c(oc4ccccc43)c(=O)n2-c2ccccc2)cc1OC", "survival": "63% (inactive)"}, {"smiles": "COc1cccc(C(=O)c2cn(CC(=O)Nc3ccc4c(c3)OCCO4)c3nc(C)ccc3c2=O)c1", "survival": "68% (inactive)"}, {"smiles": "Cc1ccc(OCCn2c(-c3ccc(Cl)cc3)nc3ccccc3c2=O)c(C)c1", "survival": "63% (inactive)"}, {"smiles": "COc1cc2ccccc2cc1C(=O)Nc1ccc2oc(-c3cc(Br)ccc3Cl)nc2c1", "survival": "75% (inactive)"}, {"smiles": "CCC(CC)C(=O)Nc1nnc(SCc2cc(=O)c3ccccc3[nH]2)s1", "survival": "115% (inactive)"}, {"smiles": "Cc1ccc(C)c(N2CCN(S(=O)(=O)c3ccc4c(c3)n(C)c(=O)c(=O)n4C)CC2)c1", "survival": "76% (inactive)"}, {"smiles": "CCc1ccc(N(CC)C(=O)c2ccc3c(=O)n4c(nc3c2)CCCCC4)cc1", "survival": "86% (inactive)"}, {"smiles": "COc1ccc(CNC(=O)CCCN2C(=O)CCn3nc(-c4cn(C)c5ccccc45)cc32)cc1", "survival": "88% (inactive)"}, {"smiles": "Cc1ccc(CNC(=O)C(NS(=O)(=O)c2cccs2)C(C)C)cc1", "note": "(centres undefined)", "survival": "61% (inactive)"}, {"smiles": "CCCOc1cccc(C2c3c(oc4cc(C)c(C)cc4c3=O)C(=O)N2CCCN2CCOCC2)c1", "note": "(centres undefined)", "survival": "64% (inactive)"}]}]}
